Source: PubChem BioAssay (National Center for Advancing Translational Sciences (NCATS))
This is a sample that favours compounds with a hit; in the whole collection about 7.9% have one here.
MCF10A rereplic: inducers of DNA re-replication in MCF 10A breast cells | Potency, µM (series often up to 46.1 µM), for inactives: top-dose activity, positive = re-replication, usual class: activators | MCF 10A DNA re-replication, Hoechst nuclear intensity, 48 h | AID 624296 | 2.9% of 350,000 active; note: % of control where 0% means no effect; nearly all actives have a fitted effect of over 50% in size
SW480 rerep: induces DNA re-replication in SW480 colon adenocarcinoma cells; 1.8% of 340,000 active; Potency, µM (doses to about 46.1 µM), for inactives: top-dose re-replication activation, hits mostly activators; SW480 DNA re-replication, Hoechst DNA content imaging, 48 h; note: % of control where 0% means no effect; nearly all actives have a fitted effect of over 55% in size
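Hoechst fluorescence of nuclei (405 nm excitation, 500-530 nm emission) measured by plate-scanning imager after 48 hr compound exposure at 37 C; re-replication scored as increased number of nuclei with elevated intensity.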
HT1080NT lethal: kills 2HG-producing HT-1080-NT fibrosarcoma cells. HT-1080-NT fibrosarcoma viability, CellTiter-Glo ATP luminescence, 48 h. Potency, µM (top dose mostly 46.1 µM), for the others: at the highest dose activity, negative = less viability, hits mostly cytotoxic. 1.6% of 360,000 active;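 note: NT is the 2HG producing partner of a matched IDH1 knockdown line; 0% = DMSO-treated cells and -100% = media-only wells without cells; nearly all actives have a fitted effect of over 55% in size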
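HT-1080-NT fibrosarcoma cells (2HG-overproducing), 750 cells/well in RPMI with 5% FBS, dosed after 2 h and incubated 48 h at 37C. CellTiter-Glo luminescence normalized to DMSO and no-cell wells; concentration-response curves fitted and classed.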
HT1080 IDH1KD tx: kills HT-1080 cells with IDH1 knockdown | HT-1080 IDH1 knockdown viability, ATP luminescence, 48 h | Potency, µM (series often up to 46.1 µM), for the others: top-dose activity, negative = toxicity, most hits filed as cytotoxic | 2% of 360,000 active | AID 686971;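 note: 0% = DMSO wells and -100% = cell-free medium wells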
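CellTiter-Glo luminescence after 48 h compound exposure at 37 degrees C of IDH1-knockdown HT-1080 cells in 5% FBS RPMI. %Activity scaled between DMSO wells and cell-free media wells, with curves fitted and assigned curve classes.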
KB-3-1 tox: kills parental KB-3-1 adenocarcinoma cells. KB-3-1 viability, CellTiter-Glo ATP luminescence, 72 h. Potency, µM (series often up to 46.1 µM), usual class: cytotoxic. 1.4% of 400,000 active. AID 1347075; note: % is set by controls: 0 for no effect and ±100 for the full control effect; nearly all actives have a fitted effect of over 60% in size
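Cytotoxicity in the drug-sensitive parental line KB-3-1 was scored as loss of CellTiter-Glo luminescence following 72 h incubation with compound. Values come from curve fitting of normalized concentration-response data.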
KB-V1 cytotox: kills drug-selected multidrug resistant KB-V1 cells; KB-V1 MDR cells viability, CellTiter-Glo, 72 h; Potency, µM (doses to about 46.1 µM), hits mostly cytotoxic; 3.4% of 400,000 active; note: % is set by controls: 0 for no effect and ±100 for the full control effect; nearly all actives have a fitted effect of over 60% in size
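Drug-selected KB-V1 cells, grown in DMEM lacking phenol red with 10% FBS, receive compound titrations; after three days at 37 degrees C, surviving cell ATP is quantified by CellTiter-Glo luminescence and responses normalized and curve-fitted.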
Starred values were filed as active, the others as inactive; i = inactive; ? = inconclusive; nt = no result given; [ ] = dose if it differs, or a comment. Calls come from the whole dose curve; as a rule, active = well fitted curve in the direction sought with a large enough effect; inconclusive = small, poorly fitted or top-dose-only effect, or another doubt; inactive = no such curve, though single readings can be large; an effect the other way counts as inactive or inconclusive. Potency is the fitted concentration of half-maximal effect.

SMILES	MCF10A rereplic	SW480 rerep	HT1080NT lethal	HT1080 IDH1KD tx	KB-3-1 tox	KB-V1 cytotox
CCOc1c(Cl)cc(CNc2ccc(N3CCCC3)cc2)cc1OC	?	10µM*	?	9.2µM*	?	i
CN(C)C(CNC(=O)C1CCN(S(=O)(=O)c2ccc(Cl)cc2)CC1)c1ccccc1 (configuration not stated)	2%	25%	-22%	-5%	i	i
O=C(O)c1cccc(N/N=C/c2cc(Br)cc(Br)c2O)c1	2%	nt	-11%	-8%	i	i
C/C(Cn1nnc([N+](=O)[O-])n1)=N\NC(=O)c1ccccc1O	-1%	19%	?	?	i	i
CCN(CC)c1ccc(/C=N/N=C(N)N)c(O)c1	4.1µM*	16µM*	1µM*	1.6µM*	?	?
CCCCCCOC(=O)C(C#N)c1nc2ccccc2nc1N1CCOCC1 (configuration not stated)	3%	-5%	4%	1%	i	i
COc1ccccc1CN(Cc1cc2cc(C)ccc2[nH]c1=O)Cc1nnnn1CC1CCCO1 (configuration not stated)	?	-1%	-22%	-21%	i	21µM*
CCCCOc1ccc(CSCCN=C(N)N)cc1	?	?	?	26µM*	i	i
Cc1ccc2c(c1)c1c(c(=O)n(-c3ccccc3C)c(=O)n1Cc1ccccc1F)n2C	nt	nt	nt	nt	i	i
COc1ccc(C(=O)NNC(=S)NC(=O)c2ccc(OC)cc2)cc1	?	0%	?	?	?	i
COc1cccc(-c2cn3nc4c(nc3n2)CCCC4)c1	?	?	?	16µM*	18µM*	?
Cc1cccc(S(=O)(=O)NC(=O)C2(C)CCN2C(=O)C/C=C/c2ccccc2)c1 (configuration not stated)	nt	nt	11%	2%	i	i
Cc1ccc(OCc2nc3ccccc3n2Cc2ccccc2Cl)cc1	nt	nt	nt	nt	i	i
CN1C2CCC1/C(=C\c1ccccc1)C(=O)/C2=C\c1ccccc1	?	?	?	?	7.3µM*	i
O=C(Nc1cccc(S(=O)(=O)Nc2ccc(Cl)cc2)c1)c1cc2c(s1)CCCC2	?	-4%	21µM*	21µM*	i	i
Cc1ccc2c(CNCc3cccs3)c(C(=O)O)n(Cc3ccc(F)cc3)c2c1	nt	nt	nt	nt	12µM*	i
CC1CCCN(CCCOc2ccc(Cl)cc2Br)C1 (configuration not stated)	?	6%	-1%	-19%	?	16µM*
CCNC(=O)C1CCN(S(=O)(=O)c2ccc3c(c2)CCCN3C(C)=O)CC1	nt	nt	nt	nt	i	i
COc1cc(-c2noc(-c3ccc(NC4CCCC4)c([N+](=O)[O-])c3)n2)cc(OC)c1OC	nt	nt	nt	nt	i	i
CN(C)c1ccc(/C=C/c2nc3ccccc3c(=O)n2-c2ccc(C(=O)O)cc2)cc1	18µM*	21µM*	2%	-12%	i	i
NC(CCc1ccccc1)c1csc(Nc2ccc(C(=O)c3ccccc3)cc2)n1 (configuration not stated)	nt	nt	?	?	?	i
CN1CCN(c2ncnc3c2[nH]c2ccc(F)cc23)CC1	-2%	3%	0%	-23%	i	i
Cc1ccccc1-c1nc(CN2CCC(C(=O)NCCc3ccccc3)CC2)c(C)o1	nt	nt	nt	nt	i	i
Cc1ccc(-c2cccc(C(=O)NCc3ccccc3)n2)c2ccccc12	?	16µM*	?	?	?	?
COc1ccc(C2c3[nH]c4ccccc4c3CCN2Cc2cccn2-c2ncccn2)cc1C (configuration not stated)	15%[9.22 µM]	?	26µM*	23µM*	?	?
SMILES	MCF10A rereplic	SW480 rerep	HT1080NT lethal	HT1080 IDH1KD tx	KB-3-1 tox	KB-V1 cytotox
Nn1c(Cc2cccc3ccccc23)nnc1SCc1c(F)cccc1Cl	18%	3%	2%	0%	i	?
CC(=O)c1cccc(NC(=O)c2cc(-c3ccncc3)nc3ccccc23)c1	0%	?	-5%[9.24 µM]	-23%	i	?
COc1cccc(CNC(=O)c2ccc(Cn3c(SCc4ccccc4)nc4cccnc43)cc2)c1	nt	nt	nt	nt	i	i
COc1ccc(S[C@@H](CCN2CC[C@H](C)CCC2=O)c2ccccc2)cc1	18µM*	-2%	-24%	-9%	i	?
CCOC(=O)C1=C(c2ccccc2)NC(SC)=C(C#N)C1c1cccnc1 (configuration not stated)	21%	?	-2%	-1%	i	i
COCCCNC(=O)/C=C1\Sc2ccccc2N(Cc2ccccc2F)C1=O	?	18µM*	-5%	-12%	i	i
CCC(Cn1nnc2ccccc2c1=O)NC(=O)Nc1cc(OC)cc(OC)c1 (configuration not stated)	nt	nt	nt	nt	i	i
COCCCNC(=S)N1CCN(c2nc3ccccc3s2)CC1	3%	0%	21%	0%	?	15µM*
Cc1ccc(Sc2c(CO)c(-c3ccccc3)nn2C)cc1	1µM*	0.82µM*	0.73µM*	1.2µM*	?	?
CCc1ccc(NC(=O)c2c(C(=O)Nc3ccccc3)sc3nc(C)cc(=O)n23)cc1	18µM*	-37%	?	-13%	i	i
COc1ccc(CNC(=O)/C=C/[C@H]2O[C@@H](n3cc(C)c(=O)[nH]c3=O)C[C@@H]2O)cc1	nt	nt	21%	18%	i	i
COc1ccc(-n2ncc(C(=O)Nc3ccc4c(c3)OCCO4)c2C2CCN(C(=O)OC(C)(C)C)CC2)cc1	nt	nt	nt	nt	i	i
COc1ccc(NC(=S)NNc2ccc([N+](=O)[O-])cc2S(=O)(=O)Nc2ccc(C)cc2C)cc1	?	4%	23µM*	18µM*	?	?
OC(c1ccc(F)cc1)c1nc(-c2ccoc2)cs1 (configuration not stated)	nt	nt	22%	3%	i	i
C=Cc1ccc(Cn2c(C)c(C(=O)NCc3cccc(C)c3)sc2=O)cc1	nt	nt	-21%	?	i	?
CCN(CC)P(=O)(Nc1ccc(C)cc1Br)c1ccc(N(C)C)cc1NC(=O)c1ccco1 (configuration not stated)	?	?	-10%	-9%	?	18µM*
CCOC(=O)c1cc(C(C)=O)n2ccccc12	26%	-11%	0%	-2%	i	i
CCOc1ccc(CN(C)C(=O)[C@H](Cc2ccccc2)NC(=O)OCc2ccccc2)cc1OC	?	12%	-1%	-21%	?	10µM*
COc1ccc(C2SCCN2C(=S)Nc2cccc(Cl)c2)cc1 (configuration not stated)	-50%	-7%	-16%	-6%	?	7.3µM*
COc1ccc(OC)c(/C=C/C(=O)OCC(=O)N2CCCC2)c1	-4%	1%	9%	0%	i	i
CCOc1ccc(Sc2cc(C(=O)NCc3ccc(F)cc3)c3ccccc3n2)cc1	nt	nt	nt	nt	i	i
